The text below walks through data of PubChem BioAssay (NCI).

Common to all, as to experiment: NCI-60 one-dose screen, 48 h (100 = growth as untreated, 0 = no growth, -100 = all killed)
What all share (conditions): 10 µM unless noted

The subject of assay [1] is SR leukemia.
Assay [2] concerns RPMI-8226 leukemia.
For assay [3], the system named is OVCAR-8 ovarian.
Assay [4] has as its system OVCAR-5 ovarian.
Assay [5] deals with OVCAR-4 ovarian.
The test system of assay [6] is SK-OV-3 ovarian.
Assay [7] has as its system IGROV1 ovarian.
Assay [8] concerns OVCAR-3 ovarian.
The subject of assay [9] is HS 578T breast.
For assay [10], the system named is NCI/ADR-RES ovarian.
Assay [11] relates to T-47D breast.
Assay [12] deals with BT-549 breast.
Assay [13] concerns MDA-MB-435 melanoma.
The test system of assay [14] is SW-620 colon.
Assay [15] deals with MCF7 breast.
Assay [16] has as its system HCT-116 colon.
The test system of assay [17] is HCC-2998 colon.
Assay [18] relates to KM12 colon.

SMILES strings stand for the structures. About 83,000 compounds went through this panel and 20% of them were active in at least one assay; those are over-represented in the sample as a whole.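 Plates (96-well) were seeded with cells, treated with compound at one concentration, and incubated for 48 hours before percent growth was determined.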 Values without a mark were called inactive. Active and inactive are the calls of the source. Rule for the calls: active = growth percent below 10; inactive = the rest.

Regarding `CCOC(=O)N1CCN(CCCCOc2ccc(C(C)(C)CC)cc2)CC1`, the growth in assay [1] was 90.3%; in [2] it was 84.4%; in [3], 103%; in assay [4], 106%; in [5], 93.8%; in assay [6] it was 104%. Also, the growth in assay [7] was 110%; in [8], 103%; in assay [9], 108%; in [10], 88.2%; in assay [11] it was 79.7%; in [12] it was 82.3%. For the same molecule, the growth in assay [13] was 105%; in [14] it was 101%; in [15], 103%; in assay [16], 70.8%; in [17] it was 107%; in assay [18] it was 95.6%.

Turning to `Cc1cc(N2CCCCC2)nc(N(CCNc2ccnc3cc(Cl)ccc23)Cc2ccco2)n1`, the growth is -15.8% (active) in assay [1]; -36.5% (active) in [2]; 22.3% in assay [3]; 50.2% in assay [4]; 43.2% in assay [5]; 77.9% in assay [6]. The growth in assay [7] was 18.1%; in [8], -40% (active); in assay [9] it was 51.4%; in assay [10] it was 10.5%; in assay [11], -29.3% (active); in assay [12], 42.4%. For the same molecule, the growth in assay [13] was 32.8%; in assay [14], 21.9%; in assay [15] it was 10.7%; in [16], 2.13% (active); in [17] it was 92.6%; in assay [18], 31.9%.

For `CCNCCCn1c2c(c3ccc([N+](=O)[O-])cc3c1=O)C(=O)c1cc(OC)cnc1-2`, the growth in [1] was 0% (active); in assay [2] it was -22% (active); in assay [3], -37% (active); in assay [4] it was 12.3%; in assay [5], 10.4%; in [6], -25.3% (active). For the same molecule, the growth in assay [7] was -24.1% (active); in assay [8], -33.1% (active); in assay [9] it was 8.88% (active); in [10], -40.2% (active); in assay [11], -12.9% (active); in [12], -16.2% (active). Further, the growth in assay [13] is -54.4% (active); in [14], -27% (active); in [15], -3.1% (active); in assay [16] it was -69.8% (active); in [17], -8.05% (active); in assay [18], -3.89% (active).

In the case of `COc1ccc(NC(=S)N/N=C/c2ccccc2SSCCC(=O)OC[C@H]2O[C@H](O)[C@H](O)[C@@H](O)[C@@H]2O)cc1`, the growth is 49.6% in assay [1]; 91.7% in assay [2]; 68.3% in assay [3]; 100% in assay [4]; 80.4% in assay [5]; 73.5% in [6]. Moreover, the growth is 56.8% in [7]; 91.3% in [8]; 91.6% in assay [9]; 59.7% in assay [10]; 66% in [11]; 68.9% in assay [12]. Also, the growth was 52.8% in [13]; 93.5% in assay [14]; 44.7% in assay [15]; 72.9% in assay [16]; 94.2% in [17]; 63.3% in assay [18].

As to `COc1ccc(C2NC(=O)Nc3ccccc32)c(OC)c1` (stereo unspecified), the growth in [1] was 91.7%; in assay [2], 108%; in [3] it was 101%; in assay [4], 112%; in [5] it was 105%; in assay [6], 95.3%. For the same molecule, the growth in assay [7] is 98.2%; in [8] it was 112%; in assay [9], 94.8%; in assay [10], 99%; in [11], 91.4%; in assay [12], 109%. Moreover, the growth is 101% in assay [13]; 114% in [14]; 84.6% in assay [15]; 104% in assay [16]; 92.7% in [17]; 110% in [18].

`COc1ccc2c(c1)c(-c1nc(-c3c[nH]c4ncccc34)cs1)cn2CCCN1CCCCC1`: the growth is -38% (active) in assay [1]; -33% (active) in assay [2]; 49.1% in [3]; 77.4% in [4]; 62.6% in assay [5]; 61.7% in assay [6]. The growth was 34.4% in assay [7]; 27.8% in [8]; 59.7% in [9]; 58.7% in assay [10]; 66.1% in [11]; 67.5% in [12]. Moreover, the growth is -84.6% (active) in [13]; -43.3% (active) in assay [14]; 10% (active) in assay [15]; 25.9% in assay [16]; 88.5% in assay [17]; 47.3% in assay [18].

As to `C=C1C(=O)O[C@H]2[C@H]1CC/C(COC(=O)N[C@H](Cc1c[nH]c3ccccc13)C(=O)OC)=C\CC[C@@]1(C)O[C@@H]21`, the growth is 3.67% (active) in assay [1]; 2.85% (active) in assay [2]; 50.5% in assay [3]; 98.6% in [4]; 61.4% in assay [5]; 96.2% in assay [6]. Also, the growth in assay [7] was 16.5%; in assay [8] it was -21.9% (active); in assay [9], 81.1%; in assay [10], 87.2%; in [11], -45.3% (active); in assay [12], 26.4%. Besides, the growth is 54.8% in assay [13]; -1.92% (active) in [14]; 14.7% in assay [15]; -58.2% (active) in assay [16]; 101% in [17]; 92.6% in [18].

On to `CCc1ccccc1NC(=O)c1sc2nc3c(cc2c1N)CCCC3`, for which the growth in assay [1] is 9.86% (active); in assay [2] it was 46.1%; in assay [3], 52.3%; in assay [4] it was 79.3%; in assay [5], 66.8%; in assay [6] it was 38.8%. The growth is 64.8% in [7]; 23.8% in assay [8]; 29.9% in [9]; 19.9% in assay [10]; 34.6% in assay [11]; 48.4% in [12]. Further, the growth in assay [13] is 1.18% (active); in assay [14] it was 26.7%; in assay [15], 19.8%; in assay [16], 18.7%; in assay [17] it was 78.9%; in assay [18], 27.9%.

Turning to `CC(C)(C)c1[nH]nc2c1C(c1cc3ccccc3[nH]c1=O)Nc1cc(C(=O)OCc3ccccc3)ccc1N2` (stereo unspecified), the growth in assay [1] was 38.9%; in assay [2], 53.6%; in [3], 64.9%; in [4] it was 87.8%; in assay [5], 54.3%; in assay [6] it was 83%. In addition, the growth is 78.5% in [7]; 49.2% in assay [8]; 66.6% in [9]; 86.8% in [10]; 36.7% in [11]; 56.4% in assay [12]. Further, the growth in assay [13] is 39.9%; in [14], 54.4%; in [15], 38.1%; in assay [16], 38.4%; in [17] it was 55.9%; in assay [18], 31%.

Take `CCCCCCCCNc1cccc2c1C(=O)c1ccccc1C2=O`: the growth was 108% in assay [1]; 105% in [2]; 111% in [3]; 105% in [4]; 103% in assay [5]; 108% in assay [6]. Further, the growth in assay [7] is 105%; in [8] it was 92.6%; in assay [9], 95.7%; in assay [10] it was 112%; in [11], 94.5%; in [12] it was 101%. Besides, the growth was 105% in assay [13]; 93.5% in [14]; 102% in assay [15]; 103% in [16]; 107% in [17]; 103% in [18].

In the case of `C=C(C)[C@@H]1CC[C@]2(C(=O)N3CCCNCC3)CC[C@]3(C)[C@H](CC[C@@H]4[C@@]5(C)CCC(=O)C(C)(C)[C@@H]5CC[C@]43C)[C@@H]12`, the growth in [1] is 8.04% (active); in assay [2], 92%; in [3] it was 95.6%; in assay [4], 106%; in assay [5] it was 92.3%; in assay [6], 106%. Further, the growth in assay [7] is 93.6%; in [8], 98.8%; in assay [9], 94.2%; in assay [10], 91.8%; in [11], 83.9%; in assay [12], 93.6%. Further, the growth in assay [13] was 95.5%; in assay [14], 93.5%; in assay [15], 91.4%; in assay [16] it was 71.6%; in assay [17] it was 103%; in assay [18], 98.7%.

Regarding `O=C1c2cccc3cccc(c23)C(=O)N1CC#Cc1ccc2c3c(cccc13)C(=O)N(CCO)C2=O`, the growth was 71.4% in [1]; 74.5% in assay [2]; 86.5% in assay [3]; 105% in [4]; 92.7% in assay [5]; 92.4% in assay [6]. In addition, the growth was 48.5% in [7]; 87% in [8]; 83.3% in assay [9]; 91.7% in assay [10]; 98.2% in assay [11]; 86.4% in assay [12]. Also, the growth in assay [13] is 92.7%; in assay [14], 92.2%; in assay [15], 106%; in [16], 78.4%; in assay [17] it was 106%; in [18], 101%.
